Reference: the supplement of paper PMC13380429

Assays:
[1] = system: Vero E6 infected with SARS-CoV-2; assay: morphology score (similarity to uninfected cells); higher = more like uninfected cells; details: 24 h
[2] = system: Vero E6 infected with SARS-CoV-2; assay: SARS-CoV-2 infection rate relative to infected DMSO; higher = more infection, active = 60 or less; details: 24 h

CC(=O)OCC(=O)[C@@]1(O)[C@@H](C)C[C@H]2[C@@H]3CCC4=CC(=O)C=C[C@]4(C)[C@@]3(F)[C@@H](O)C[C@@]21C [betamethasone-acetate] (10 µM)
morphology score [1]: -0.021
SARS-CoV-2 infection rate [2]: 114% (inactive)

CCCC(C)NC(=O)c1ccc(Cl)c(Cl)c1 (centres undefined) (10 µM)
morphology score [1]: -0.46
SARS-CoV-2 infection rate [2]: 119% (inactive)

CC(=O)N1N=C(c2ccc(N)cc2)c2cc3c(cc2C[C@H]1C)OCO3 [talampanel] (10 µM)
morphology score [1]: -0.0668
SARS-CoV-2 infection rate [2]: 104% (inactive)

O=C(NC[C@H]1CN(c2ccc(N3CCOCC3=O)cc2)C(=O)O1)c1ccc(Cl)s1 [Rivaroxaban (Xarelto)] (10 µM)
morphology score [1]: 0.193
SARS-CoV-2 infection rate [2]: 97.5% (inactive)

C[C@@H]1CC[C@@]2(NC1)O[C@H]1C[C@H]3[C@@H]4CC=C5C[C@@H](O[C@@H]6O[C@H](CO)[C@@H](O[C@@H]7O[C@@H](C)[C@H](O)[C@@H](O)[C@H]7O)[C@H](O)[C@H]6O[C@@H]6O[C@@H](C)[C@H](O)[C@@H](O)[C@H]6O)CC[C@]5(C)[C@H]4CC[C@]3(C)[C@H]1[C@@H]2C [solamargine] (0.833333 µM)
morphology score [1]: 0.117
SARS-CoV-2 infection rate [2]: 102% (inactive)

Oc1cc(O)c2c(c1)O[C@H](c1ccc(O)c(O)c1)[C@H](O)[C@H]2c1c(O)cc(O)c2c1O[C@H](c1ccc(O)c(O)c1)[C@H](O)C2 [procyanidin-B-2] (10 µM)
morphology score [1]: 0.114
SARS-CoV-2 infection rate [2]: 106% (inactive)

Cc1cccc(-c2n[nH]cc2-c2ccc(F)c(-c3cnn(CCO)c3)c2)n1 (10 µM)
morphology score [1]: 0.148
SARS-CoV-2 infection rate [2]: 104% (inactive)
